Consider 37 compounds from PubChem BioAssay AID624481 (The Scripps Research Institute Molecular Screening Center, 2012).

A number with no mark means an inactive call. Activity calls are given as the source filed them. Cut-off read from the data, not from the text of the source: active = inhibition above about 50%; inactive = the rest.

Prolyl endopeptidase-like (Mus musculus), sequence (Q8C167 whole entry, looked up): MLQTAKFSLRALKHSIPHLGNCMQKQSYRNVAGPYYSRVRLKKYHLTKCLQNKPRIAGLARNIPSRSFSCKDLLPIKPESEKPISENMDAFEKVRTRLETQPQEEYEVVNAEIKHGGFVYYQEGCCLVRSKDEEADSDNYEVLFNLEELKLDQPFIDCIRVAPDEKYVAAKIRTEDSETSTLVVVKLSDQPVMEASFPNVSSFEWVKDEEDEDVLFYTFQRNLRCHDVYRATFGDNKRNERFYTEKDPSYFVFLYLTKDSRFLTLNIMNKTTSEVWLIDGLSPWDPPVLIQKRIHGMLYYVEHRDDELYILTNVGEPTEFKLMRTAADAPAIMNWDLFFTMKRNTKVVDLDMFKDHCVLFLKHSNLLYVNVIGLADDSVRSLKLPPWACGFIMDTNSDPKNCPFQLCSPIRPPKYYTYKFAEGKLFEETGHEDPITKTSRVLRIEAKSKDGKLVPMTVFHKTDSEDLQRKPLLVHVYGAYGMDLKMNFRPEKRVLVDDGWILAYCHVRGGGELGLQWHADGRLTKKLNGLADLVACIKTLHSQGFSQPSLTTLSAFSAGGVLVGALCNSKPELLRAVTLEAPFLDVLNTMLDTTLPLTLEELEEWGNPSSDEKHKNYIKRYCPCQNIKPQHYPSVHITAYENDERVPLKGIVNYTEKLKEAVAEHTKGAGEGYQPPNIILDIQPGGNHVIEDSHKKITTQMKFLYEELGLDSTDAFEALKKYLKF

This experiment has as its target Prolyl endopeptidase-like (Mus musculus) (UniProt Q8C167). Briefly: purified PREPL inhibitors, PREPL inhibitor project, biochemical, gel-based competitive ABPP, fluorescence, HTS hits (AID 624481). The note with it: at 20 µM, stronger effect = higher value.
Turning to `COCCCNC(=O)/C(C#N)=C/c1c(N2CCN(c3ccc(OC)cc3)CC2)nc2c(C)cccn2c1=O`, the inhibition is -39%.

Turning to `COc1ccc(N2CCN(C(=O)c3cn(C4CCCC4)c(=O)c4c3c3ccccc3n4C)CC2)cc1`, the inhibition is 92% (active).

For `Cc1cccc(OCC(=O)Nc2ccc(N3CCN(C(=O)c4ccco4)CC3)cc2)c1`, the inhibition was -15%.

As to `Cc1ccc(OCC(=O)Nc2ccc(N3CCN(C(=O)c4ccco4)CC3)cc2)c(C)c1`, the inhibition was -7%.

Turning to `CC1CCCN(Cc2c(O)ccc3c(=O)c(-c4nc5ccccc5s4)c(N)oc23)C1` (configuration not stated), the inhibition was 3%.

With `Cc1noc(C)c1S(=O)(=O)N(C)C[C@H]1Oc2c(NC(=O)Nc3ccc(C(F)(F)F)cc3)cccc2C(=O)N([C@H](C)CO)C[C@@H]1C`, the inhibition is 9%.

Consider `COc1ccc(C)cc1Nc1n[n+](-c2ccccc2)c(-c2ccc(N(C)C)cc2)s1`, for which the inhibition was -72%.

Turning to `Cc1ccc(C2CC(c3cccc(Cl)c3)n3nc(N)nc3N2)cc1` (configuration not stated), the inhibition was -71%.

Turning to `CC(C)[C@H](CN1CCC[C@H]1CN1C(N)=NC[C@@H]1Cc1ccccc1)N1C[C@@H](Cc2ccccc2)N(CCc2ccc(Cl)c(Cl)c2)C1=N`, the inhibition was -75%.

In the case of `C[n+]1c(-c2ccccc2)sc(S)c1-c1ccccc1`, the inhibition was -31%.

For the compound `CC(=NNc1nc2ccccc2[nH]1)c1cc2ccccc2o1`, the inhibition is -17%.

Take `CN(C)CCc1cc2c(c3c1ccc1ccccc13)OCO2`: the inhibition was -26%.

Turning to `Oc1ccc(Nc2nc(N3CCCC3)c3ccccc3n2)cc1`, the inhibition is -60%.

With `Nc1[nH]n2c(=O)c3c(nc2c1N=Nc1ccc(Cl)cc1)CCCC3`, the inhibition is -12%.

Regarding `C(=NNc1nc2ccccc2[nH]1)c1c[nH]c2ccccc12`, the inhibition is 36%.

For `CCCCCNc1nc(N2CCCC2)c2c(c1C#N)CCN(C)C2`, the inhibition was -89%.

In the case of `CC(C)NCC(O)Cn1c2c(c3ccccc31)CCc1c-2cnn1-c1ccccc1` (configuration not stated), the inhibition is -123%.

As for `Cc1ccc(-c2csc(=Nc3cccnc3)n2CCCn2ccnc2)cc1C`, the inhibition is -52%.

On to `CCN(CC)c1ccc(-c2sc(Nc3ccccc3)n[n+]2-c2ccc(F)cc2)cc1`, for which the inhibition is -94%.

For the compound `CN(C)c1nc(-c2ccccn2)nnc1-c1ccccc1`, the inhibition is -28%.

Turning to `C=CC[n+]1c(/C=C2\C=Cc3cc(C)ccc3N2CC)ccc2ccccc21`, the inhibition is -26%.

In the case of `Oc1sc(C=Nc2ccc(F)cc2)c2ccccc12`, the inhibition is 20%.

As for `COc1ccc(C(=O)c2coc3ccc(O)c(CN4CCCCC4)c23)cc1`, the inhibition was -53%.

For `Cc1cc(OCC(=O)Nc2ccc(N3CCN(C)CC3)cc2)ccc1Cl`, the inhibition is -14%.

`COc1ccc2nc(C)cc(NN=Cc3cccc(OC)c3O)c2c1`: the inhibition was -23%.

`CC(C)Nc1ccc(Nc2ccnc3cc4ccccc4cc23)cc1`: the inhibition is -11%.

In the case of `CCC[C@@H](CN1CCC[C@H]1CN1C(N)=NC[C@@H]1Cc1ccccc1)N1C[C@@H]([C@H](C)CC)N(CCCC2CCCC2)C1=N`, the inhibition is 9%.

In the case of `CCCCCCCCCCCCCCCC[N+](C)(C)CCN(Cc1ccc(OC)cc1)c1ncccn1`, the inhibition is 81% (active).

Consider `Nc1[nH]n2c(=O)c3c(nc2c1N=Nc1ccccc1)CCCC3`, for which the inhibition was 1%.

For the compound `CCCCCN=C(N)NN=Cc1c[nH]c2ccc(OC)cc12`, the inhibition is -11%.

In the case of `CN(C)c1ccc(C(CNC(=O)COc2ccc(Cl)cc2)N2CCCC2)cc1` (configuration not stated), the inhibition is -25%.

For the compound `C#CCOCCOCCOCCNc1nc(N2CCN(C(=O)CCCCCCCCCCNC(=O)[C@H](CCCCN)n3cc(CCO)nn3)CC2)nc(N2CCN(C(=O)CCCCCCCCCCNC(=O)[C@H](CCCCN)n3cc(C[C@@H](C)CC)nn3)CC2)n1`, the inhibition is -141%.

On to `CCN(CC)CCNc1ccc(CO)c2sc3ccccc3c(=O)c12`, for which the inhibition was -23%.

Take `Cc1c(CN(C)C)c2c(n1Cc1ccccc1)C(=O)c1ccc(Br)cc1-2`: the inhibition is -33%.

With `CCN1/C(=C\c2ccc3ccccc3[n+]2CC)Sc2cc(C)ccc21`, the inhibition was 50% (active).

As to `CN1Cc2c(N3CCOCC3)nc3sc(C(=O)c4ccccc4)c(N)c3c2CC1(C)C`, the inhibition is -32%.

Take `COc1ccc(OCC(=O)NNc2c3ccccc3nc3ccccc23)cc1`: the inhibition was -2%.
